A short description of assay [1]: NCI Yeast Anticancer Drug Screen. Data for the rad50 strain (AID 155).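 Also: 0% = growth of vehicle-only cultures of the same strain.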 The conditions noted are these: S. cerevisiae rad50 strain growth inhibition; at 50.0 µM; active compounds read high. In short, it runs like this:
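DNA repair mutant yeast, compound exposure, growth read-out; inhibition is taken relative to vehicle.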

A short description of assay [2]: NCI Yeast Anticancer Drug Screen. Data for the mec2-1 strain (AID 157). The conditions noted are these: S. cerevisiae mec2-1 strain, at 50.0 µM, active compounds read high. The gist of the method: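 Compounds were applied to mec2-1 yeast cells. Their growth was then compared with that of vehicle-treated cultures to give growth inhibition.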
Assay [3] in a line: NCI Yeast Anticancer Drug Screen. Data for the sgs1 mgt1 strain (AID 161).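 Also: 0% = growth of cultures given vehicle only.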 The conditions noted are these: S. cerevisiae sgs1 mgt1 strain, at 50.0 µM, active compounds read high. The gist of the method: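 Percent growth inhibition was derived by comparing compound-exposed mutant yeast with vehicle-exposed cultures. The strain carries alterations in DNA damage repair.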
The nature of assay [4]: NCI Yeast Anticancer Drug Screen. Data for the cln2 rad14 strain (AID 165).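 Also: 0% = growth equal to vehicle treated cultures.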 The conditions noted are these: S. cerevisiae cln2 rad14 strain, at 50.0 µM, active compounds read high. In short, it runs like this: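 Strain: cln2 rad14 yeast, altered in cell cycle control and DNA damage repair. Read-out: growth inhibition vs vehicle.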
The nature of assay [5]: NCI Yeast Anticancer Drug Screen. Data for the bub3 strain (AID 167). The settings on record: S. cerevisiae bub3 mutant strain, at 50.0 µM, active compounds read high. The gist of the method: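 In this screen, a yeast mutant lacking normal mitotic checkpoint function is challenged with compound. Relative growth versus vehicle gives the inhibition value.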
Assay [6] in a line: NCI Yeast Anticancer Drug Screen. Data for the mlh1 rad18 strain (AID 175). The settings on record: S. cerevisiae mlh1 rad18 strain growth inhibition; at 50.0 µM; active compounds read high. In short, it runs like this:
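A repair-deficient yeast strain is exposed to test compound, and growth is scored relative to vehicle-treated controls.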

SMILES strings stand for the structures. About 79,000 compounds went through this panel and 15% of them were active in at least one assay; those are over-represented in the sample as a whole. Values without a mark were called inactive. The source made the active and inactive calls. Rule as the data show it: active = growth inhibition above about 70%; inactive = the rest.

As to `[Cl][Sn]1([Cl])[CH2]CCCCCC[CH2][Sn]([Cl])([Cl])[CH2]CCCCCC[CH2]1`, the growth inhibition was 26.4% in assay [1]; 6.75% in assay [2]; 24.1% in assay [3]; 33.8% in assay [4]; -2.05% in assay [5]; 18.7% in assay [6].

With `COc1ccc2nc3ccccc3c(NCCCN(C)CCCl)c2c1`, the growth inhibition in assay [1] was 67.8%; in assay [2], 56.5%; in assay [3], 57.8%; in assay [4], 50.5%; in assay [5] it was -0.5%; in assay [6], 66.2%.

As to `CNC(=O)Oc1cc(C)cc(C(C)C)c1`, the growth inhibition in assay [1] is 14.3%; in assay [2] it was 0.05%; in assay [3] it was 1.6%; in assay [4], 9.15%; in assay [5] it was 1.3%; in assay [6], 6%.

In the case of `NC(=O)C[CH2][Sn]([Cl])([Cl])[CH2]CC(N)=O`, the growth inhibition was -5.65% in assay [1]; -5.5% in assay [2]; 3.55% in assay [3]; 5.3% in assay [4]; 7.9% in assay [5]; -7% in assay [6].

For `CC(=O)c1cccc(S(=O)(=O)F)c1`, the growth inhibition is -9.7% in assay [1]; -11.3% in assay [2]; -3.25% in assay [3]; 13% in assay [4]; -14.9% in assay [5]; -11.8% in assay [6].

For `CCOC(=O)C(O)(c1ccccc1)c1ccccc1`, the growth inhibition is 2.05% in assay [1]; -5.95% in assay [2]; 6.85% in assay [3]; 16.8% in assay [4]; -3.35% in assay [5]; 31% in assay [6].

Regarding `O=[As](O)(O)c1cccc(Cl)c1`, the growth inhibition in assay [1] is 9.3%; in assay [2], -0.25%; in assay [3], -13.8%; in assay [4], 1.85%; in assay [5] it was 1.9%; in assay [6] it was -0.9%.

On to `CCOc1cc(CCNC)c2c(ccc3ccc(OC)c(O)c32)c1OC`, for which the growth inhibition in assay [1] is 27.2%; in assay [2] it was -0.4%; in assay [3] it was 4.75%; in assay [4], 26.9%; in assay [5] it was -7.2%; in assay [6], -36.8%.

Regarding `C[C@]12CC[C@@H](OC(=O)N(CCCl)N=O)C[C@@H]1CC[C@@H]1[C@@H]2CC[C@]2(C)C(=O)CC[C@@H]12`, the growth inhibition in assay [1] was 1.55%; in assay [2] it was -3.4%; in assay [3], 26.5%; in assay [4], -0.75%; in assay [5] it was 13.2%; in assay [6], 59.9%.

Regarding `CCCCOP(=S)(OCCCC)Oc1ccc(Cl)cc1Cl`, the growth inhibition in assay [1] is -4.95%; in assay [2], -41.4%; in assay [3], -0.55%; in assay [4] it was -0.25%; in assay [5] it was 17.5%; in assay [6], -1.95%.

Regarding `N#CC(C#N)=Cc1ccc(F)cc1`, the growth inhibition in assay [1] was -6.85%; in assay [2], 5%; in assay [3], -18.7%; in assay [4] it was -15.7%; in assay [5], 16.1%; in assay [6] it was -15.5%.

In the case of `O=C(COc1ccc(Cl)c(Cl)c1)Nc1ccccc1S(=O)(=O)F`, the growth inhibition in assay [1] was 27.6%; in assay [2] it was -5.35%; in assay [3], -3.8%; in assay [4], 21.6%; in assay [5], 5.15%; in assay [6], 21.4%.

Regarding `CCCCCCCCCCCCCCCC[As](CCCCCCCCCCCCCCCC)SC1OC(COC(C)=O)C(OC(C)=O)C(OC(C)=O)C1OC(C)=O` (stereo not drawn), the growth inhibition in assay [1] was 6.55%; in assay [2], 3.55%; in assay [3] it was 19.9%; in assay [4], -4.7%; in assay [5] it was 1.5%; in assay [6], 3.55%.

As for `CCCOP1(=O)C=C(C)C(Cl)=C(C)C1` (stereo not drawn), the growth inhibition was 33.5% in assay [1]; -4.6% in assay [2]; 20% in assay [3]; -1.45% in assay [4]; -14.7% in assay [5]; 34.8% in assay [6].

Turning to `CC1=CC(=Nc2ccc(N(CCCl)CCCl)cc2)C=C(C)C1=O`, the growth inhibition is 3.2% in assay [1]; -16.6% in assay [2]; 12.2% in assay [3]; 13.8% in assay [4]; 8.15% in assay [5]; 37.1% in assay [6].

On to `CN(C)c1ccc(/C=C/C=C\C2=CC(=C\C=C/C=C3C=CC(=[N+](C)C)C=C3)/Sc3ccccc32)cc1`, for which the growth inhibition in assay [1] is -36.4%; in assay [2], -45.9%; in assay [3] it was -63.7%; in assay [4] it was -29.6%; in assay [5], -27.4%; in assay [6], -55.3%.

For the molecule `Cc1ccc([P+](=O)O)cc1Cl`, the growth inhibition is -12.1% in assay [1]; -3.75% in assay [2]; -8.55% in assay [3]; -9.25% in assay [4]; 1.65% in assay [5]; -3% in assay [6].

For `Nc1nc(-c2ccccc2)c[se]1`, the growth inhibition in assay [1] was 63.6%; in assay [2] it was 32.3%; in assay [3], 30.6%; in assay [4] it was 16.6%; in assay [5], -7.65%; in assay [6], 31.4%.

Consider `c1ccc(-c2ccc[n+](CC[n+]3cccc(-c4ccccn4)c3)c2)nc1`, for which the growth inhibition in assay [1] was 0.3%; in assay [2], -9.4%; in assay [3], -25.4%; in assay [4], -11.4%; in assay [5], -0.1%; in assay [6], 8.45%.

With `COc1ccc2ccc([Se]c3ccc4ccc(OC)cc4c3)cc2c1`, the growth inhibition was -1.25% in assay [1]; -22.4% in assay [2]; -1.85% in assay [3]; 4.45% in assay [4]; 7.55% in assay [5]; -1.1% in assay [6].

For `CCC[CH2][Sn]([CH2]CCC)([O]C(=O)CN)[O]C(=O)CN`, the growth inhibition in assay [1] is 29.9%; in assay [2] it was 17.9%; in assay [3], 35.4%; in assay [4], 22%; in assay [5], 19.1%; in assay [6], 44.1%.

Regarding `Cc1cc[n+](CCc2ccccc2)cc1`, the growth inhibition in assay [1] is 7.95%; in assay [2], 15.1%; in assay [3], 15.2%; in assay [4], -8.35%; in assay [5] it was 8.75%; in assay [6] it was 9.6%.

For `S=C([S-])N1CCCCC1.S=C([S-])N1CCCCC1.[Zn]`, the growth inhibition was 79.5% (active) in assay [1]; 73.3% (active) in assay [2]; 96% (active) in assay [3]; 22.9% in assay [4]; -3% in assay [5]; 65% in assay [6].

`COc1ccc2nc3c4ccccc4scc-3c2c1`: the growth inhibition in assay [1] was 99.4% (active); in assay [2], 99.5% (active); in assay [3], 99.5% (active); in assay [4], 99.2% (active); in assay [5] it was 99.2% (active); in assay [6], 99.3% (active).

Take `[N-]=[N+]=NC(=O)Nc1ccccc1F`: the growth inhibition in assay [1] is -6.4%; in assay [2], -1.1%; in assay [3] it was -14.6%; in assay [4], -19.3%; in assay [5], -19.6%; in assay [6], 16.1%.

Consider `Cc1cc(C)c(O)c(CN2CCCCC2)c1`, for which the growth inhibition in assay [1] is 4.35%; in assay [2] it was 13.1%; in assay [3] it was 32.8%; in assay [4], -4%; in assay [5] it was 19.6%; in assay [6] it was 14.5%.

Take `CC(C)c1cccc(C(C)C)c1O`: the growth inhibition in assay [1] was 22.2%; in assay [2], 26%; in assay [3], -21.9%; in assay [4], 3.5%; in assay [5], 10.9%; in assay [6], 12.9%.

Consider `Clc1ccc(C2CC3CCCCN3O2)cc1` (stereo not drawn), for which the growth inhibition is 13.6% in assay [1]; 3% in assay [2]; 5.9% in assay [3]; -1.1% in assay [4]; 11.6% in assay [5]; 5.45% in assay [6].

In the case of `CCC(C(C)C)C1NC1C(C)C1CCC2C3CC=C4CC(OC(C)=O)CCC4(C)C3CCC12C` (stereo not drawn), the growth inhibition in assay [1] is 95.8% (active); in assay [2], 99.2% (active); in assay [3], 99.1% (active); in assay [4] it was 98.3% (active); in assay [5], 98.6% (active); in assay [6] it was 98.7% (active).

Turning to `Nc1nc(=S)nc(N)[nH]1`, the growth inhibition in assay [1] is 21.6%; in assay [2] it was 11.2%; in assay [3], -7.9%; in assay [4], -18.5%; in assay [5], 14.6%; in assay [6], -2.5%.

Regarding `Oc1ccc(O)c(Br)c1`, the growth inhibition is 18.8% in assay [1]; 5.9% in assay [2]; 28.1% in assay [3]; -21.3% in assay [4]; -4.85% in assay [5]; 29.4% in assay [6].

Turning to `CN(C)C(=O)CCCc1ccc(N(CCCl)CCCl)cc1`, the growth inhibition in assay [1] is 19.6%; in assay [2], -1.85%; in assay [3], 5.3%; in assay [4], 9.55%; in assay [5], -0.9%; in assay [6], 9.6%.

As for `Oc1ccccc1C=NCCN=Cc1ccccc1O.[Fe]`, the growth inhibition in assay [1] is 11.8%; in assay [2] it was 22.2%; in assay [3] it was 5.35%; in assay [4], 6.25%; in assay [5], 46%; in assay [6] it was 13.6%.

Take `CC(C)(C#N)O[N+](=O)[O-]`: the growth inhibition in assay [1] is 0.1%; in assay [2], 7.3%; in assay [3] it was -4.7%; in assay [4], -16.8%; in assay [5] it was -0.7%; in assay [6] it was 0.2%.

For the molecule `CN(C)P(=O)(N(C)C)N(C)C` (tested in a mixture with another compound), the growth inhibition was 8.45% in assay [1]; -7% in assay [2]; 3.65% in assay [3]; -21.1% in assay [4]; -31.6% in assay [5]; -14.3% in assay [6].

For `CC(=O)O[C@@]12CO[C@@H]1CC(O)[C@@]1(C)C(=O)[C@H](O)C3=C(C)C(O)C[C@@](O)(C(OC(=O)c4ccccc4)C12)C3(C)C` (stereo partly drawn), the growth inhibition in assay [1] is -12.8%; in assay [2], -28.4%; in assay [3] it was -12.3%; in assay [4], -5.9%; in assay [5], -29.4%; in assay [6] it was -8.65%.

`OC1(c2ccccc2)C2CCN(CC2)C1CN1CCOCC1` (stereo not drawn): the growth inhibition in assay [1] was -23.6%; in assay [2] it was -30.7%; in assay [3], -20.6%; in assay [4], 4.05%; in assay [5] it was 13.3%; in assay [6], 7.95%.

On to `C[N+]1(CCCl)CCc2ccc([N+](=O)[O-])cc2C1` (stereo not drawn), for which the growth inhibition was -36.9% in assay [1]; -35.5% in assay [2]; 6.95% in assay [3]; 0.8% in assay [4]; 9.3% in assay [5]; -13.8% in assay [6].

Source of the values: PubChem BioAssay (NCI).
